Assay results from the supplement of paper PMC11732987, “Enantioselective OTUD7B fragment discovery through chemoproteomics screening and high-throughput optimisation” (Communications Chemistry, 2025).

Legend:
Test in all cases: log2 ratio of Biotin-Ahx-Ub-VS probe labelling (fragment/DMSO); higher = less target engagement (more negative = stronger competition), active = hit call of the paper (q ≤ 0.05, log2 ratio ≤ -1)
Details in all cases: compound concentration: 200 uM; treatment time: 3 h
USP34 = USP34 (UniProt Q70CQ2)
USP34, sequence (Q70CQ2 whole entry, the tested form may be a part): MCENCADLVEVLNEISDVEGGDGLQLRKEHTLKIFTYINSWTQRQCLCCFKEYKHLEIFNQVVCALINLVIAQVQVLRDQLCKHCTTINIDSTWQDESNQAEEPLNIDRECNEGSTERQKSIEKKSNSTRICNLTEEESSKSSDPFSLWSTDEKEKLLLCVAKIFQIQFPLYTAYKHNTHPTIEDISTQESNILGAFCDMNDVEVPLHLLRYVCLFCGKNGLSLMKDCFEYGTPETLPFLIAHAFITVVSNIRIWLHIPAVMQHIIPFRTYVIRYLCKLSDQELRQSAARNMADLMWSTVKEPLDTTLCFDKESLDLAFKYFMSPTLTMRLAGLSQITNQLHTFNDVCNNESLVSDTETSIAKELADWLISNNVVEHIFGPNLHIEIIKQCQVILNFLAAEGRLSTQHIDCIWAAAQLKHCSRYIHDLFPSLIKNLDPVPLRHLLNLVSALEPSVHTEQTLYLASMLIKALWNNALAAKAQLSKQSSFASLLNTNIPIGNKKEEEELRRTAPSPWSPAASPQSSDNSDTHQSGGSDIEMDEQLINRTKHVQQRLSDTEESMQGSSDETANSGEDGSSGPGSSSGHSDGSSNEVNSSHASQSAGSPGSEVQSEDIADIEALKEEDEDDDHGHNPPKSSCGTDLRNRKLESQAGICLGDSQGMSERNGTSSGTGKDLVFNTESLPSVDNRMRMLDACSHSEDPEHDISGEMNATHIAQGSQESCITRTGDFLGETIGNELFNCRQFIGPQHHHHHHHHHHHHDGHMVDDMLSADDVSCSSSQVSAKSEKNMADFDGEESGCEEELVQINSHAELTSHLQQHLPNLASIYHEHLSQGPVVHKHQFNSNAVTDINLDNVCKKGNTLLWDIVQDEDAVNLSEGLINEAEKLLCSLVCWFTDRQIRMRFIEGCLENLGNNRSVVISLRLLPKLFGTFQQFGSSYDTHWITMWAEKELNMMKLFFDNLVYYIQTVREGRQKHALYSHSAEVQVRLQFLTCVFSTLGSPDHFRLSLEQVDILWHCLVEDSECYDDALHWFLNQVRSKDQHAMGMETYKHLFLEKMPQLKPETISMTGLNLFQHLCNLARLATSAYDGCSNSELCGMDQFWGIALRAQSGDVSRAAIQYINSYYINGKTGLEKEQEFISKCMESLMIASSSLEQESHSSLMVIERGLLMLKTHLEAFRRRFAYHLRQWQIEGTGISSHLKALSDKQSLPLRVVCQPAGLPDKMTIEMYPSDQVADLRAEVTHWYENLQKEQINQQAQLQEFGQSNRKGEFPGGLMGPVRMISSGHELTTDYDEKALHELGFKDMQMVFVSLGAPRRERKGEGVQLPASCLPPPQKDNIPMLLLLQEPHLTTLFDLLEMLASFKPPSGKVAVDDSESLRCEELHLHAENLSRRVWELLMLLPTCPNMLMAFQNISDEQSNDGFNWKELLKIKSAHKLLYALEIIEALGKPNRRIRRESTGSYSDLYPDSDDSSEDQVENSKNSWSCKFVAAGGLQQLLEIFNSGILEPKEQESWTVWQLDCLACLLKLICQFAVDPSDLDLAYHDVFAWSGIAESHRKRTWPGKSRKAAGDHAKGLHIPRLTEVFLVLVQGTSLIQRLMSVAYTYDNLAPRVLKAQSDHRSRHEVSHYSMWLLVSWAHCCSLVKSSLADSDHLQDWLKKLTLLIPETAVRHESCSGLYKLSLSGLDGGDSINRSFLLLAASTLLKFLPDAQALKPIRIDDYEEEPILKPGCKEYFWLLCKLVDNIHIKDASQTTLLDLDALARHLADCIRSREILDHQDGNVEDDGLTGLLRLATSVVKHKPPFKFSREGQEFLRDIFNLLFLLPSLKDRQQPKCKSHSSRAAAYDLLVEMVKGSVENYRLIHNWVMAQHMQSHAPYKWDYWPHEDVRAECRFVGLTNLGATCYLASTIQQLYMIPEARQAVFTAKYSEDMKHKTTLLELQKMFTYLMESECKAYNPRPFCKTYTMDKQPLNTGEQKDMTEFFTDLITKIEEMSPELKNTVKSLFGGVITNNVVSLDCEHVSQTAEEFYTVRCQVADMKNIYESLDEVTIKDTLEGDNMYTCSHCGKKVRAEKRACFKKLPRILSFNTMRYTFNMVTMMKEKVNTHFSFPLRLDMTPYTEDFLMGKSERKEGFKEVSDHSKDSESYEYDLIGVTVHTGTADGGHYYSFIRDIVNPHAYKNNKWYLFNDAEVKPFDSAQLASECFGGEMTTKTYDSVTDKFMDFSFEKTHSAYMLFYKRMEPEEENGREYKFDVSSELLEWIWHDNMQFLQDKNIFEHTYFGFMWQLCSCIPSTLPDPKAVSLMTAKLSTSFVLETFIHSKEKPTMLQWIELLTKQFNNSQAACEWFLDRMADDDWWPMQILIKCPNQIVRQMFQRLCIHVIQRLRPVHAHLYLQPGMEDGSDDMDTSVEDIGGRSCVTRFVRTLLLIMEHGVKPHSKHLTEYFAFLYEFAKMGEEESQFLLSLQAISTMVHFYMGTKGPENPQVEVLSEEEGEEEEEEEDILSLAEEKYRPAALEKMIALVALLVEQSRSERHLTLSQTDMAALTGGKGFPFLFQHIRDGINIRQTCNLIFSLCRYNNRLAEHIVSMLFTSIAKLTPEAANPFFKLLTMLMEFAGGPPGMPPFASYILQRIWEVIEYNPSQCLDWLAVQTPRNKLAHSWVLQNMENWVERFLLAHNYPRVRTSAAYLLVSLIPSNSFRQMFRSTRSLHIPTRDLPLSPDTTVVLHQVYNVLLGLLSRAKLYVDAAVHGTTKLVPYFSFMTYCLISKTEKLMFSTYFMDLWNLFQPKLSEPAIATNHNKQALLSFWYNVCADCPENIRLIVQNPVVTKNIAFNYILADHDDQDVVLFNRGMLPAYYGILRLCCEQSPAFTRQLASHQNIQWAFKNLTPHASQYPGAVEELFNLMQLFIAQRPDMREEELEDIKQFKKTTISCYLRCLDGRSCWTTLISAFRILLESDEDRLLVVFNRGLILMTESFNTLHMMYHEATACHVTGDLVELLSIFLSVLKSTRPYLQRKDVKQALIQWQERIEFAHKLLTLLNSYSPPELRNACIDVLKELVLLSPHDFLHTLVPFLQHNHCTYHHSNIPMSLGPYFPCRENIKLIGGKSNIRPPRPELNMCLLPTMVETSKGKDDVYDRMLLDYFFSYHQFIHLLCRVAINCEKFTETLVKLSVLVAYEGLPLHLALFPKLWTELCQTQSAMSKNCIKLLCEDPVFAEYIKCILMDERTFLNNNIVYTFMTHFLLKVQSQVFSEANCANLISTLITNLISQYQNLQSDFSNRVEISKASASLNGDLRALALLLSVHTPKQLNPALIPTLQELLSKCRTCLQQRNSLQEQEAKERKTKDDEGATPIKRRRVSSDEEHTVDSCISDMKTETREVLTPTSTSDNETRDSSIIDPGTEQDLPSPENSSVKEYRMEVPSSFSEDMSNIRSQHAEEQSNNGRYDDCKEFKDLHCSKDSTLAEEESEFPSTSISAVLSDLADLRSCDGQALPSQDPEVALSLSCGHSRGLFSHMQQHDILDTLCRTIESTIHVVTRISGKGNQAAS
Procedure, shortened: (§1)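 Fragment (200 µM) or vehicle was incubated for 3 h with triplicate HEK293T lysate samples of 495 µg, which were then treated with Biotin-Ahx-Ub-VS at 0.5 µM final for 1 h. Labelled DUBs were enriched on NeutrAvidin, digested with LysC and trypsin, and analysed by diaPASEF LC-MS/MS. Values are average log2 fragment/vehicle ratios from an unpaired t-test on global-median-normalised Spectronaut label-free quantities, using proteins with ≥2 unique peptides.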

USP36 = biological target: T1, USP36 (UniProt Q9P275)
T1 sequence (whole entry): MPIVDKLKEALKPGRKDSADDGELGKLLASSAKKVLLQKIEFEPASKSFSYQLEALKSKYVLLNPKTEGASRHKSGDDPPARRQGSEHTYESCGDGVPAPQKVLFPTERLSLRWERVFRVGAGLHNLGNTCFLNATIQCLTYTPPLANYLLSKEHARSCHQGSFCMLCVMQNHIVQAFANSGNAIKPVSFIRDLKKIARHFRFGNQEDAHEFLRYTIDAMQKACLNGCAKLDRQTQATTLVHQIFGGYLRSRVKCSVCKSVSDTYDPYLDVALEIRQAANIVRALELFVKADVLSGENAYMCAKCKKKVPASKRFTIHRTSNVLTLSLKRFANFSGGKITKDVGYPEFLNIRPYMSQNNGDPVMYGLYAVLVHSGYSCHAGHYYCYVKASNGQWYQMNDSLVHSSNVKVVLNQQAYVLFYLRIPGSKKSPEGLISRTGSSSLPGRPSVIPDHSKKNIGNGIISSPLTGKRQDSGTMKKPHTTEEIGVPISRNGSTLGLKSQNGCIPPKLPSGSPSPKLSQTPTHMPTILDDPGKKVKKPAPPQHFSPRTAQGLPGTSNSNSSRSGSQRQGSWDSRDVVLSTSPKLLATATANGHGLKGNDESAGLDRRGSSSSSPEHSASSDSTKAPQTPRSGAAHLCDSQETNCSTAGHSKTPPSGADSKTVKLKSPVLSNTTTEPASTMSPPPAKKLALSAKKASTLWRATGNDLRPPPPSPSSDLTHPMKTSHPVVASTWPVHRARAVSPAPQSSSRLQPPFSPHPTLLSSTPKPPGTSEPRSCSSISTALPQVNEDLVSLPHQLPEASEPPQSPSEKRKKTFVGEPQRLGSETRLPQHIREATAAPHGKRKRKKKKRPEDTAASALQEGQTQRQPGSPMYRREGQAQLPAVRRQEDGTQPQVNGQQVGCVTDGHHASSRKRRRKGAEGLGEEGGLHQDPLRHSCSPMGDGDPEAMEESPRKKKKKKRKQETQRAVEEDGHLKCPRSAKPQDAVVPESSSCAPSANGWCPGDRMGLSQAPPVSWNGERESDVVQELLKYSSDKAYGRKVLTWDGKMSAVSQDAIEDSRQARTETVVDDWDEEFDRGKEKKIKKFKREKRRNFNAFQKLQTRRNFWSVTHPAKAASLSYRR
Procedure, shortened: as §1

USP38 = biological target: T2, USP38 (UniProt Q8NB14)
T2 sequence (whole entry): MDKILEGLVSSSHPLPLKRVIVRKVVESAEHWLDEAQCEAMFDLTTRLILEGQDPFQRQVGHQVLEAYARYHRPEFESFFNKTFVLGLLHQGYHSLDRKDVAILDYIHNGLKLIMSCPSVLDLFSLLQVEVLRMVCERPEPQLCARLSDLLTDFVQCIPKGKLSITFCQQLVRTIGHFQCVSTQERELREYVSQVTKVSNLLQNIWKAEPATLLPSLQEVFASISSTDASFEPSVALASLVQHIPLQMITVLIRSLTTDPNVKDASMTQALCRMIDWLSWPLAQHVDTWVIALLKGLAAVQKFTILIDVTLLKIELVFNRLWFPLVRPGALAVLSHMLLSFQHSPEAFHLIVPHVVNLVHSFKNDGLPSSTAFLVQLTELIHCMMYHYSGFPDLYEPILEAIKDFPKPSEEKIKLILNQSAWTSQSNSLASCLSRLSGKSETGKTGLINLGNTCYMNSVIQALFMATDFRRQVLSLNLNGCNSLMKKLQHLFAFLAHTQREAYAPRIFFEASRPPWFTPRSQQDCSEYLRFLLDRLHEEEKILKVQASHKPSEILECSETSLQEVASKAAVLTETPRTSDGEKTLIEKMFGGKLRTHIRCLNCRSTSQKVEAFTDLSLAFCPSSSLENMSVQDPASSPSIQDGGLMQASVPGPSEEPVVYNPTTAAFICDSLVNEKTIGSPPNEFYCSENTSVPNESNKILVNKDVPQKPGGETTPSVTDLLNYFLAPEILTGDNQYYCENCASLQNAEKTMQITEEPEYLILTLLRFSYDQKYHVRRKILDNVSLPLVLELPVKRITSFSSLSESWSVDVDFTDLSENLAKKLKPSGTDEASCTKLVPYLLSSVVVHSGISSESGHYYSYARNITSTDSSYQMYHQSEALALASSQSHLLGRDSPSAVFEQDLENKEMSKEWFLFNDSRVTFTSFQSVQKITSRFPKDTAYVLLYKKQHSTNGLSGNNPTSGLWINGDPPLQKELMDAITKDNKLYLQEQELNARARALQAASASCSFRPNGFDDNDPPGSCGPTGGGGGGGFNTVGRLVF
Procedure, shortened: as §1

USP39 = biological target: T3, USP39 (UniProt Q53GS9)
T3 sequence (whole entry): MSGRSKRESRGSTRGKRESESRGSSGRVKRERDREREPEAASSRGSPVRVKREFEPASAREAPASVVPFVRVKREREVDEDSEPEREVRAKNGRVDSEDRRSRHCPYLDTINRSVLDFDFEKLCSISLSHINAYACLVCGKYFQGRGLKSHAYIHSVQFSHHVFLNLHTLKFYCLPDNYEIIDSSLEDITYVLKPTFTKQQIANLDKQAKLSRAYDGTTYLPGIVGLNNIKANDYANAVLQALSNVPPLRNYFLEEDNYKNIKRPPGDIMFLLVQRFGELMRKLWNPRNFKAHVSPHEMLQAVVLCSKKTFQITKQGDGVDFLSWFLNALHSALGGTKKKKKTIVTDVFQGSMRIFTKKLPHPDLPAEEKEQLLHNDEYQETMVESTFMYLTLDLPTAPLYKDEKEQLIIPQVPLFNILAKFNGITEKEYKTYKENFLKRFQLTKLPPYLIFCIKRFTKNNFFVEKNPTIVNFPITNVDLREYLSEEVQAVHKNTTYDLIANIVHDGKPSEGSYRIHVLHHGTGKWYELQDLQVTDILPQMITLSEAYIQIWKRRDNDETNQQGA
Procedure, shortened: as §1

USP4 = biological target: T4, USP4 (UniProt Q13107)
T4 sequence (whole entry): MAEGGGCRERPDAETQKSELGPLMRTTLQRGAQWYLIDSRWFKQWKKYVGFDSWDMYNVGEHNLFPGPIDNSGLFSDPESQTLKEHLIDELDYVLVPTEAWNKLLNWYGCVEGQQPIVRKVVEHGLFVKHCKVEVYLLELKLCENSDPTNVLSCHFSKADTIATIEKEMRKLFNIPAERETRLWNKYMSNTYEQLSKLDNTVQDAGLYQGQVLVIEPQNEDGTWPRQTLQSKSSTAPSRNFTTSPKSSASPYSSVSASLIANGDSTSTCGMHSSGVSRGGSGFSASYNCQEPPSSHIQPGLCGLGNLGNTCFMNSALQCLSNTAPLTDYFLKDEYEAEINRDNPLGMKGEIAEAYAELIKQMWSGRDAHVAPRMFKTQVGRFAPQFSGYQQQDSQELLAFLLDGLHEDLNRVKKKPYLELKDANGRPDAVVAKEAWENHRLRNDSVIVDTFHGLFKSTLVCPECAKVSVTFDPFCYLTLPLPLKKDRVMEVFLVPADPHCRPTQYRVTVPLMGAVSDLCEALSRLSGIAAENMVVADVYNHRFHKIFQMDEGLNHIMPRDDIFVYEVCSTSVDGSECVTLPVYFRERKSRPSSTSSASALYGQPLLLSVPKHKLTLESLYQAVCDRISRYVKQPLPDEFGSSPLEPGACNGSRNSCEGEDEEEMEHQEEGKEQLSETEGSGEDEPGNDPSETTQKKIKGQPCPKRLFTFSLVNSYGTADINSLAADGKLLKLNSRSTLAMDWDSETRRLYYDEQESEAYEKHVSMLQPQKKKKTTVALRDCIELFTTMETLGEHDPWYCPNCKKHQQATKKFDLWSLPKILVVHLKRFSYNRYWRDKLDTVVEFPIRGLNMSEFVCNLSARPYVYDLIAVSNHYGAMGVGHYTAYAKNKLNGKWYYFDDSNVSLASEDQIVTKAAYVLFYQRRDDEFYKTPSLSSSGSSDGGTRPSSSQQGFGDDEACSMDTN
Procedure, shortened: as §1

Measured: log2 ratio of Biotin-Ahx-Ub-VS probe labelling

Cl.O=C(CCl)N1CC(c2ccc(Br)cn2)C1
inactive: USP34 -0.16 | USP36 -0.222 | USP38 -0.0763 | USP39 -0.11 | USP4 -0.285
